Measurements taken from the supplement of paper PMC6555819.

How the values were obtained:
Assay in all cases: PBM binding z-score (relative to random genomic background probes); higher = stronger binding; sequences stand for … in GC…GCGATTGACAGCGTAGAATGAAGG
[1] = tested on: FXR:RXRa (NR concentration 270 nM, RXRa partner concentration 90 nM)
Summary of the method: (§1)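 Scanned fluorescence from custom Agilent 4×180K protein-binding microarrays was regression-normalized. Binding z-scores use random background probes as reference. Ligand-free nuclear receptor dimers were incubated on the arrays for 1 h and detected with antibodies against each partner (one per run).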

[2] = tested on: LXRa:RXRa (NR concentration 270 nM, RXRa partner concentration 90 nM)
Summary of the method: as §1

[3] = tested on: LXRa homodimer (NR concentration 270 nM)
Summary of the method: as §1

[4] = tested on: LXRb:RXRa (NR concentration 270 nM, RXRa partner concentration 90 nM)
Summary of the method: as §1

[5] = tested on: LXRb homodimer (NR concentration 270 nM)
Summary of the method: as §1

[6] = tested on: PPARa:RXRa (NR concentration 270 nM, RXRa partner concentration 90 nM)
Summary of the method: as §1

[7] = tested on: PPARg:RXRa (NR concentration 180 nM, RXRa partner concentration 90 nM)
Summary of the method: as §1

[8] = tested on: PPARg:RXRa 270nM:90nM, anti-RXR (NR concentration 270 nM, RXRa partner concentration 90 nM)
Summary of the method: as §1

[9] = tested on: PPARg:RXRa 30nM:10nM, anti-RXR (NR concentration 30 nM, RXRa partner concentration 10 nM)
Summary of the method: as §1

[10] = tested on: PPARg:RXRa 90nM:30nM, anti-RXR (NR concentration 90 nM, RXRa partner concentration 30 nM)
Summary of the method: as §1

[11] = tested on: PPARg:RXRa DBDmut IVT, anti-RXR (DBD mutation: RXRa K156A/R161A, NR concentration 270 nM, RXRa partner concentration 90 nM)
Summary of the method: as §1

[12] = tested on: PPARg:RXRa IVT, anti-PPARg (NR concentration 270 nM, RXRa partner concentration 90 nM)
Summary of the method: as §1

[13] = tested on: PPARg DBDmut:RXRa IVT, anti-PPARg (DBD mutation: PPARg1 K132A/R137A, NR concentration 270 nM, RXRa partner concentration 90 nM)
Summary of the method: as §1

[14] = tested on: PPARg DBDmut IVT, anti-PPARg (DBD mutation: PPARg1 K132A/R137A, NR concentration 270 nM)
Summary of the method: as §1

[15] = tested on: PPARg homodimer (NR concentration 180 nM)
Summary of the method: as §1

[16] = tested on: PXR:RXRa (NR concentration 270 nM, RXRa partner concentration 90 nM)
Summary of the method: as §1

[17] = tested on: PXR homodimer (NR concentration 270 nM)
Summary of the method: as §1

[18] = tested on: RARa:RXR (NR concentration 270 nM, RXRa partner concentration 90 nM)
Summary of the method: as §1

[19] = tested on: RARa homodimer (NR concentration 270 nM)
Summary of the method: as §1

[20] = tested on: RARb:RXRa (NR concentration 270 nM, RXRa partner concentration 90 nM)
Summary of the method: as §1

Sequence	PBM binding z-score [1]	PBM binding z-score [2]	PBM binding z-score [3]	PBM binding z-score [4]	PBM binding z-score [5]	PBM binding z-score [6]	PBM binding z-score [7]	PBM binding z-score [8]	PBM binding z-score [9]	PBM binding z-score [10]	PBM binding z-score [11]	PBM binding z-score [12]	PBM binding z-score [13]	PBM binding z-score [14]	PBM binding z-score [15]	PBM binding z-score [16]	PBM binding z-score [17]	PBM binding z-score [18]	PBM binding z-score [19]	PBM binding z-score [20]
GCTAGTTGGTCAGTAAAAGGTCCCACACCGGTCG	-0.338	-0.272	-0.431	-0.485	-0.39	-0.0763	-0.0473	0.383	-0.539	-0.225	0.066	0.0788	-0.0613	-0.438	0.327	-0.35	-0.579	0.0824	0.292	0.845
CCAGACAGGTGAAAGTTAACTCAGTCTGGTACGC	-0.0765	0.237	-0.419	0.191	-0.617	2.21	2.62	4.15	1.99	3.83	1.64	1.56	-0.637	-0.25	0.325	0.141	-0.35	0.616	-0.352	1.04
TCTATTAGTTGAAGGTCAACCGACGAGTCCGTTT	3.86	4.66	4.55	3.9	1.95	3.95	1.56	3.57	3.89	3.78	2.82	2.45	1.21	0.836	3.86	4.22	2.78	4.4	3.23	4.02
CCTTACGGGTCACTGACAGGTTATGGCATTTGGA	5.56	4.1	0.253	3.08	-0.323	5.03	4.2	4.62	1.67	3.02	3.42	3.8	0.363	-0.311	3.61	3.77	-0.0581	4.95	1.29	4.04
CAAACTAGGTCACGAAAGATCAAAGTCGAATGAC	4.53	5	0.705	3.03	0.541	5.84	9.56	7.69	6.2	7.72	8.91	9.37	5.61	5.17	2.46	2.88	0.236	3.39	1.08	4.37
GATACAGGGTCAACGCCAGAGTACGCGTATTGAT	7	4.57	-0.128	3.91	0.0606	5.69	6.17	5.78	2.67	4.5	3.53	4.25	0.296	0.699	2.98	4.11	0.215	5.05	0.72	4.7
ACAGACAGTTGAGTGAAGGTAACTCAGCTGGACG	0.127	-0.141	-0.198	-0.473	-0.26	-0.127	0.557	-0.26	-0.0499	-0.284	-0.279	0.038	-0.108	-0.693	-0.3	-0.386	-0.571	-0.397	-0.00601	-0.0285
TCATATAGGTAATGCAGGTGAAAGTCGGCATCTA	0.698	0.973	0.228	0.199	-0.224	2.23	1.65	2.58	3.86	2.86	4.18	4.3	0.872	1.17	0.782	0.415	0.211	0.602	0.52	0.41
CGAACTCGGTCATCCAGGACAGTGAATACATTGA	1.39	0.744	0.283	0.275	-0.494	0.964	1.14	0.895	0.134	0.455	3.58	2.52	0.285	0.0941	0.363	0.205	-0.0652	0.856	0.205	2.31
ATCTCTAGGTAACAAGTTTAGTGAAAGAGAGGAC	0.428	0.215	0.326	0.212	0.657	0.577	0.844	1.35	0.486	1.37	3.18	2.92	1.24	1.38	1.04	0.591	0.703	0.429	0.873	0.574
TCAGACAGGTGAAGGTACCTCAGGTACGCAGTCG	0.559	0.611	-0.182	0.0572	-0.29	1.13	0.642	1.8	3.41	2.54	1.89	0.885	0.0512	-0.186	0.265	0.248	-0.155	0.888	-0.298	0.914
TGTCAAAGTTCAAAAGTAACGTAAGTATCCACAC	6.34	6.07	4.09	4.04	2.53	4.83	7.77	6.63	4.65	6.63	-0.0254	3.6	1.92	2.39	1.89	4.46	3.74	3.65	1.1	4.6
TCTGCTAGGTCAACGATTGTCAGCTAATCTGCTA	2.81	1.94	-0.0951	1.4	-0.279	2.93	2.43	2.93	1.9	2.36	4.14	4.13	0.817	0.395	0.734	1.19	-0.478	1.86	-1.01	4.03
ATCTCTAGGTAACAAGTTCAGTGAGAGAGAGGAC	0.938	0.818	0.556	0.613	1.01	1.54	1.41	2.15	0.897	1.64	3.21	3.22	1.3	1.5	1.39	1.73	1.77	0.827	1.3	1.75
